# Source: PubChem
# The sample as a whole holds a higher share of hits than the screen did.
# HePTP inhibitor: inhibitors of human HePTP phosphatase, primary screen, biochemical, absorbance, leukemia target. Tyrosine-protein phosphatase non-receptor type 7 (Homo sapiens), P35236. recombinant HePTP phosphatase activity, OD absorbance. inhibition, % at 20 µM. 110,000 tested, 0.64% active. AID 521, 2006; in the data active = inhibition above about 50%;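 also: plate controls were vehicle for no effect and reference inhibitor for full effect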
# TNAP act mid DEA: human TNAP enzyme activators, primary screen, biochemical, luminescent, intermediate phosphate acceptor level | 64,000 tested, under 10 active | activation factor at 20 µM | AID 813, 2007 | purified TNAP, CDP-star luminescence, 100 mM DEA, 30 min; active compounds read high; scale: 0 levamisole-inhibited, 1 vehicle-only enzyme | Alkaline phosphatase, tissue-nonspecific isozyme (Homo sapiens), P05186;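 active = activation factor of at least 2 at 20 µM, relative to controls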
# Target sequence (P05186 whole entry, looked up): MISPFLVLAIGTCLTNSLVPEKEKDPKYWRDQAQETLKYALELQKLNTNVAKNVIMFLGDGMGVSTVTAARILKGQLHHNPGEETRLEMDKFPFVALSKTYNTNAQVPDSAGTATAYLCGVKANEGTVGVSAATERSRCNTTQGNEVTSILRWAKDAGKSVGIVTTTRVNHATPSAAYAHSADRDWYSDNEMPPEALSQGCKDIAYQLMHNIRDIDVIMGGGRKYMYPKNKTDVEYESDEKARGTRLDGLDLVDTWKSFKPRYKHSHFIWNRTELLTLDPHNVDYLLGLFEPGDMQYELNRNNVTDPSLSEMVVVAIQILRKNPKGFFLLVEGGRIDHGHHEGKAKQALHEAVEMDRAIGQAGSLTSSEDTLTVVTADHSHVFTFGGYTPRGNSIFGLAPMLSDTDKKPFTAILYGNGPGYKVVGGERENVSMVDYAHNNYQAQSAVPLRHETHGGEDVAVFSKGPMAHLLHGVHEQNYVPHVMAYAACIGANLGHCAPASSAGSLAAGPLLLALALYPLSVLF
# hDAT+cocaine: changed hDAT dopamine uptake under cocaine IC80, either direction, primary screen, cocaine antagonist project, cell-based, LLC-PK1 hDAT, [14C]-dopamine uptake, MLSMR; LLC-PK1 hDAT cells, [14C]-dopamine uptake with cocaine IC80; actives deviate in either direction; B-score at 10 µM; AID 449768, 2010; 110,000 tested, 1.3% active;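 active = Z score or B-score, a plate-position-corrected score, falls beyond the plate's 99.7% confidence bounds, in either direction; inactive = both scores lie inside the 99.7% bounds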;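 also: scored against the spread of the other compound wells on the same plate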
# Calb biofilm kill: clotrimazole potentiators killing Candida biofilms, primary screen, with clotrimazole, Alamar Blue; C. albicans biofilm + clotrimazole; 85,000 tested, 0.14% active; inhibition, % at 6 µM;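 active = inhibition above 20%; inactive = inhibition below 20%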;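 also: preformed 24 hr biofilms exposed to compound for 48 hr; 0% = biofilm without compound and 100% = blank killed by clotrimazole plus chlorhexidine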
# PLAP activator: PLAP enzyme activators, biochemical, luminescence, HTS. Alkaline phosphatase, placental type (Homo sapiens), P05187. purified PLAP enzyme, luminescent substrate read-out; active compounds read high. activation fold at 20 µM. 96,000 tested, 1.2% active. AID 696, 2007; in the data active = activation fold above about 2
# D1 mod: D1 CRE-luciferase signal change, two-sided – cell-based, HEK293 D1, dopamine EC30, D1 allosteric modulator project, primary screen; dopamine EC30 potentiation; actives deviate in either direction; B-score at 10 µM; D(1A) dopamine receptor (Homo sapiens), P21728; 58,000 tested, 5.9% active;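 active = luminescence count or its row- and column-corrected plate score outside the 99.7% band of the plate's sample wells, on either side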
# Active calls of the source: *; . = no result given.
SMILES,HePTP inhibitor,TNAP act mid DEA,hDAT+cocaine,Calb biofilm kill,PLAP activator,D1 mod
Cc1c(Br)c([N+](=O)[O-])nn1C(C)C(=O)NCc1cccs1 (stereo not drawn),.,.,-9.4*,.,1.1,.
COc1ccccc1CNC(=O)CN(c1ccc(Cl)cc1)S(C)(=O)=O,-5,.,.,.,.,.
Cc1cc(NC(=O)CSc2ncccn2)no1,.,.,-0.86,2,.,.
CCOc1ccccc1C(=O)Nc1ccc2nc(N3CCN(c4ncccn4)CC3)cc(C)c2c1,-6,1,.,-3,.,-0.25
COc1cc(Br)cc(/C=C(\C#N)C(=O)NC2CCCCC2)c1O,-1,.,.,.,.,.
CCC(CO)Nc1cc(N2CCOCC2)ccc1[N+](=O)[O-] (stereo not drawn),-5,.,.,.,.,.
Cc1cc(NC(=O)c2ccc3c(c2)OCCO3)no1,5,1,-0.36,8,0.8,-6.4*
O=C1NC(=O)C(=Cc2ccc(Cl)c([N+](=O)[O-])c2)C(=O)N1,96*,.,.,.,.,.
CCCCc1ccc(NC(=O)CSCc2cc(=O)[nH][nH]2)cc1,.,.,-0.45,8,2.3*,.
Cc1cc(Br)c(Nc2nc(NN)nc(N3CCOCC3)n2)cc1Cl,-7,.,.,.,.,.
Cc1ccc(CSc2nc3ccncc3[nH]2)cc1,.,.,1.5,6,2.7*,.
Cc1cc(C)n(-c2ccc(C(=O)N3CCc4ccccc43)cc2)n1,-3,0.9,0.19,6,1,0.38
Cc1cc(C)cc(-c2nc(-c3ccncc3)no2)c1,-5,0.9,-0.064,21*,1.4,.
O=S(=O)(Cc1ccccc1)CC(O)COc1ccc(Cl)cc1 (stereo not drawn),2,.,.,.,.,.
O=C(CCCCCNc1nc(=S)[nH]c2ccccc12)N1CCN(c2ccccn2)CC1,7,1,2.8*,7,1.1,-0.0021
Cc1cc(C(=O)NCCCN2CCN(c3cc(Cl)ccc3C)CC2)n(-c2ccccc2)n1,.,.,-0.3,5,1.6,.
O=C(Nc1nnc(-c2cccs2)o1)c1cccc(C(F)(F)F)c1,4,0.8,-1.2,2,2.1*,0.85
CCOC(=O)C1=NN(c2ccccc2)C(c2ccccc2)CC1=O (stereo not drawn),.,.,-0.93,4,.,.
COc1ccccc1N1CCN(C(=O)c2ccc(NC(C)=O)cc2)CC1,8,0.9,-3.1*,8,1,-0.71
Cc1ccc(N=Cc2c(O)n(-c3ccccc3)c(=O)[nH]c2=O)cc1,-10,.,.,.,.,.
NC1=NC(=O)/C(=C/c2ccc(-c3cc([N+](=O)[O-])ccc3Cl)o2)S1,99*,.,.,.,.,.
COCCn1c(=O)[nH]c2cc(C(=O)NCCN3CCN(c4cccc(Cl)c4)CC3)ccc2c1=O,11,0.9,0.54,.,.,-3.5*
O=C(Nc1ccc2c(c1)OCO2)c1ccc(C#Cc2ccccc2)cc1,-4,.,.,.,.,.
CC(C(=O)NN)C1=NC(C)(C)Cc2ccccc21 (stereo not drawn),54*,.,.,.,.,.
CN(C)c1ccc(C=Nc2cnn(C)c2C(N)=O)cc1,13,0.9,1.8*,7,0.8,.
SMILES,HePTP inhibitor,TNAP act mid DEA,hDAT+cocaine,Calb biofilm kill,PLAP activator,D1 mod
O=C(O)CCN1C(=O)/C(=C/c2ccc(-c3ccccc3[N+](=O)[O-])o2)SC1=S,70*,.,.,.,.,.
COc1ccc(-c2cc(-c3ccc(OC)c(OC)c3)n[nH]2)c(O)c1,-4,.,0.0039,9,2.2*,.
Cc1ccc2nc(Nc3nc(CSc4nnnn4-c4ccccc4)cc(=O)[nH]3)nc(C)c2c1,.,.,0.13,0,2.8*,.
COc1cc(/C=C2\SC(=S)NC2=O)cc(Br)c1OC(C)=O,-10,.,.,.,.,.
CC(=O)N(C)C1=C(N2CCOCC2)C(=O)c2ccccc2C1=O,.,.,-4.3*,.,0.9,.
COc1ccc(C2CC(=O)C3=C(C2)Nc2ccccc2NC3c2ccc(OC)c(OC)c2)cc1 (stereo not drawn),-1,.,.,.,.,.
CCCCOc1ccc(-c2nnn(CC(=O)c3c[nH]c4ccccc34)n2)cc1,.,.,1.3,-3,0.9,.
CC(C)C(=O)Nc1ccc(-c2nc3cccnc3o2)cc1,8,1,-0.68,-3,1.3,-3.2*
Cc1ccc(Cn2c(SCC(=O)Nc3cc(C)on3)nc3ccccc3c2=O)cc1,-8,1,-0.28,5,1.1,0.87
O=C(Nc1nc2ccccc2s1)c1ccc(Oc2ccc([N+](=O)[O-])cc2)cc1,11,.,.,.,.,.
CC1=C(C#N)c2nc(N)c(C#N)c(C)c2/C1=C/c1ccc(-c2cccc(C(=O)O)c2)o1,103*,.,.,.,.,.
CN(C)S(=O)(=O)N1CCN(S(=O)(=O)c2ccccc2)CC1,12,1,-0.52,11,1,1.2
CC(=O)NC1=NC(=O)/C(=C/c2cc(C)n(-c3ccc(C(=O)O)cc3)c2C)S1,61*,.,.,.,.,.
Cc1nc2ccccc2c(=O)n1CCN1CCOCC1,.,.,-0.0031,5,0.9,.
O=C(CSc1nc(C2CCCCC2)n(-c2ccccc2)n1)NCCN1C(=O)CSC1=O,9,0.9,2.3,5,2*,-0.3
O=C(CN1CCCN(Cc2ccc(F)cc2Cl)C1=O)NCc1ccccc1,3,1,2.6*,.,1.3,0.65
CCCOc1ccc(/C=N/Nc2nc(-c3ccccc3)nc(C)c2C)c(O)c1,-13,.,.,.,.,.
COc1ccc(-c2cc(C(F)(F)F)nc(SCC(=O)Nc3cc(C)on3)n2)cc1OC,-7,1,-0.34,-3,1,24*
NC(=O)CC(NC(=O)c1ccccc1)C(=O)O (stereo not drawn),.,.,-1.9,.,.,.
CCOC(=O)C1=C(O)/C(=C\c2ccc(CNC(=O)C(=O)Nc3ccc(C)c(C)c3)o2)N=C1C,.,.,.,69*,1.3,.
O=C1c2ccc(Oc3ccc4c(c3)C(=O)N(c3ccc(S)cc3)C4=O)cc2C(=O)N1c1ccc(S)cc1,102*,.,.,.,.,.
Cc1c(Br)c([N+](=O)[O-])nn1C(C)C(=O)N1CCCc2ccccc21 (stereo not drawn),.,.,-8.2*,.,1.1,.
O=C(CSc1nc2ccccc2[nH]1)Nc1ccc(Cl)c(Cl)c1,-5,.,.,.,.,.
O=C(Nc1nc2ccc3ccccc3c2s1)c1cccc(Br)c1,12,.,.,.,.,.
O=C1CCCC2=C1C(c1ccc([N+](=O)[O-])cc1)C1C(=O)c3ccccc3C1=N2 (stereo not drawn),-7,.,.,.,.,.
SMILES,HePTP inhibitor,TNAP act mid DEA,hDAT+cocaine,Calb biofilm kill,PLAP activator,D1 mod
CCN(CC)C(=O)CSc1nc2sc(C)c(C)c2c(=O)[nH]1,6,1,3.5*,4,1.1,.
O=C(O)c1cccc(-c2ccc(C=C3C(=O)c4ccccc4C3=O)o2)c1,98*,.,.,.,.,.
CCc1ccc(OCC(=O)Nc2cccc(OC)c2)cc1,9,.,.,.,.,.
CC(C)c1ccccc1NS(=O)(=O)c1ccc(Cl)cc1,11,.,.,.,.,.
CCOc1ccc(/C=N\NC(=O)c2cncc(Br)c2)cc1,-16,.,.,.,.,.
O=C(Nc1cccc(Cl)c1)/C(=C/c1cccnc1)NC(=O)c1cccc(Br)c1,0,.,.,.,.,.
